Measured values published in article doi:10.1101/2024.03.05.583629.

These sequences were tested against pT7_6His-AlfaTag-HOXD13 (human, UniProt P35453 263-343) (assay: PADIT-seq). Settings: dsDNA, one strand shown.
pT7_6His-AlfaTag-HOXD13, sequence (P35453 263-343): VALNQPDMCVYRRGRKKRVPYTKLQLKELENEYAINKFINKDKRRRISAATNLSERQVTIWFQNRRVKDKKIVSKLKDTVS

Sequence | binding signal [log2FC]
CTCGAGGATATCAAGATCTGGCCTCGGCTTTTTACGTGGAACCTCTAGCTAGCCGACTCACTATAGGGATAATCGCCCTGAGCAAAGACC | 2.42 ± 0.0834
CTCGAGGATATCAAGATCTGGCCTCGGCGCTATAAAAGGAACCTCTAGCTAGCCGACTCACTATAGGGATAATCGCCCTGAGCAAAGACC | 2.83 ± 0.0721
CTCGAGGATATCAAGATCTGGCCTCGGCTGTTTAAAAGGAACCTCTAGCTAGCCGACTCACTATAGGGATAATCGCCCTGAGCAAAGACC | 1.97 ± 0.0666
CTCGAGGATATCAAGATCTGGCCTCGGCGTTTTAGTTGGAACCTCTAGCTAGCCGACTCACTATAGGGATAATCGCCCTGAGCAAAGACC | 0.145 ± 0.11
CTCGAGGATATCAAGATCTGGCCTCGGCTACCTAAAAGGAACCTCTAGCTAGCCGACTCACTATAGGGATAATCGCCCTGAGCAAAGACC | -0.459 ± 0.127
CTCGAGGATATCAAGATCTGGCCTCGGCGCGTGGCAGGGAACCTCTAGCTAGCCGACTCACTATAGGGATAATCGCCCTGAGCAAAGACC | -0.958 ± 0.118
CTCGAGGATATCAAGATCTGGCCTCGGCCGCCCAATAGGAACCTCTAGCTAGCCGACTCACTATAGGGATAATCGCCCTGAGCAAAGACC | -0.536 ± 0.118
CTCGAGGATATCAAGATCTGGCCTCGGCCTTTTATACGGAACCTCTAGCTAGCCGACTCACTATAGGGATAATCGCCCTGAGCAAAGACC | 2.32 ± 0.0734
CTCGAGGATATCAAGATCTGGCCTCGGCCATCTAAAAGGAACCTCTAGCTAGCCGACTCACTATAGGGATAATCGCCCTGAGCAAAGACC | -0.085 ± 0.105
CTCGAGGATATCAAGATCTGGCCTCGGCCGCCCATAAGGAACCTCTAGCTAGCCGACTCACTATAGGGATAATCGCCCTGAGCAAAGACC | -0.213 ± 0.101
